FBPA Giardia inh: blocks Giardia fructose-bisphosphate aldolase activity; A8B2U2; purified Giardia FBPA; Potency, µM (highest dose often 59.6 µM), without a hit: top-dose activity, negative = inhibition, most hits filed as inhibitors; actives 0.71% (n = 290,000); AID 2451; further: potency means the concentration at half of the fitted maximal effect; on the % scale 0 is the no-effect control and ±100 the full control effect; nearly all actives have a fitted effect of over 55% in size
Target sequence (A8B2U2 whole entry, looked up): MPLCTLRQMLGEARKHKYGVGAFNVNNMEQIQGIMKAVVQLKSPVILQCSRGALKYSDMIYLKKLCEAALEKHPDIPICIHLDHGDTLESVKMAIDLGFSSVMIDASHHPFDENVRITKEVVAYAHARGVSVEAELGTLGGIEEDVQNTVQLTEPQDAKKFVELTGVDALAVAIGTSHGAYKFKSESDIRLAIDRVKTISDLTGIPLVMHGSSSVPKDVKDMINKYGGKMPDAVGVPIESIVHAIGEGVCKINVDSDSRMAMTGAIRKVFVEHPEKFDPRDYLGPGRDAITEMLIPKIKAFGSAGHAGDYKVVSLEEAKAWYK
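Giardia FBPA (40 nM reagent) was preincubated 10 min at RT with compound (up to 57.5 uM final), then substrate plus GAPDH/TPI/NAD/arsenate coupling system with diaphorase/resazurin was added; resorufin fluorescence (525/598 nm) was read after 20 min.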
TbPYK inhibitor: inhibitors of Trypanosoma brucei pyruvate kinase | Q57TT1 | TbPYK enzyme, Kinase-Glo Plus ATP luminescence, 45 min | Potency, µM (highest dose often 76.8 µM), for inactives: at the highest dose activity, negative = inhibition, hits mostly inhibitors | actives 0.12% (n = 410,000) | AID 624173; further: potency means the concentration at half of the fitted maximal effect; on the % scale 0 is the no-effect control and ±100 the full control effect; nearly all actives have a fitted effect of over 50% in size
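ADP (130 uM final) triggers the TbPYK reaction after compound addition; incubation is 45 min at room temperature. Kinase-Glo Plus is then added and luminescence imaged. Normalized data are fitted to concentration-effect curves.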
LmPK inhibitor: LmPK (Leishmania mexicana) enzyme inhibition; Q27686; purified LmPK, Kinase-Glo ATP luminescence, 1 h; Potency, µM (highest dose often 57.5 µM), for inactives: at the top dose activity change, negative = inhibition, usual class: inhibitors; actives 0.37% (n = 290,000); AID 1721; further: potency means the concentration at half of the fitted maximal effect; on the % scale 0 is the no-effect control and ±100 the full control effect
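In 50 mM imidazole pH 7.2 with 7 mM MgCl2, LmPK (0.1 nM) turned over PEP (0.5 mM) and ADP (0.1 mM) for 1 h at room temperature. Luciferase read-out of ATP.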
Shiga inhibitor: Shiga toxin inhibition; AID 2315; actives 9.2% (n = 290,000); Vero cells, Shiga toxin protein synthesis inhibition reporter; inhibition, % at 38.7 µM; in the data active means inhibition mostly above about 28%, no sharp cut-off; inactive means mostly below about 43%; further: 0% is about no effect
CHX counter: counter-screen hit for Shiga toxin inhibitors, cycloheximide; cell reporter, cycloheximide protein synthesis inhibition counterscreen; max response, %; actives 12% (n = 300,000); in the data active means max response mostly above about 13%, no sharp cut-off; inactive means mostly below about 14%; further: read at 38.3 µM for the half of the compounds with a filed dose; 0% is about no effect
RE007 growth inh: less growth of the S. pombe RE007 Vpr strain; Potency, µM (titrated, usually from 92.2 µM), for the others: top-dose activity change, negative = less growth, usual class: inhibitors; actives 0.21% (n = 360,000); S. pombe RE007 Vpr strain, BacTiter-Glo ATP luminescence, 24 h; AID 651644; active means well fitted falling curve with a large enough effect; inconclusive means small, poorly fitted or top-dose-only effect; inactive means no such curve, though single readings can be large or run the other way; further: potency means the concentration at half of the fitted maximal effect; on the % scale 0 is the no-effect control and ±100 the full control effect; nearly all actives have a fitted effect of over 50% in size
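Fission yeast RE007 carrying one integrated HIV-1 vpr copy, seeded at OD 0.01 in PMG+AL medium with 23 nL pinned compound. Grown 24 h at 30 degrees; viability read by BacTiter-Glo luminescence after 5 min.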
* = called active by the depositor; i = inactive; ? = inconclusive; . = no result given; + = active, no number; ! = a repeat was not active; [ ] = another dose, or the depositor's remark. Only a selection was taken, and hits are over-represented in it overall. Unless noted, the call rests on the fitted dose curve; in most records, active means well fitted curve in the direction sought with a large enough effect; inconclusive means small, poorly fitted or top-dose-only effect, or another doubt; inactive means no such curve, though single readings can be large; an effect the other way counts as inactive or inconclusive.

SMILES | FBPA Giardia inh | TbPYK inhibitor | LmPK inhibitor | Shiga inhibitor | CHX counter | RE007 growth inh
O=C1c2ccccc2-n2c1nc1ccccc1c2=O | ? | 9% | -10% | 52*! | 32 | ?
CC1Cc2cc(/C(O)=C3/C(=O)C(=O)N(CCCn4ccnc4)C3c3ccco3)ccc2O1 (configuration not stated) | -9% | 1% | 3% | 113* | 33* | -20%
O=C(Nc1ccc2ccccc2c1)c1cccc(F)c1 | -12% | -15% | 6% | 90* | 52* | ?
CCOc1ccc(N(C(=O)c2snc(C(N)=O)c2N)C(C(=O)NCC2CCCO2)c2ccc(C)o2)cc1 (configuration not stated) | -13% | 2% | 2% | 47* | 18* | 29%
Cc1cc(C(=O)CN2C(=O)NC3(CCCCC3)C2=O)c(C)n1Cc1ccc2c(c1)OCO2 | 6% | 0% | 2% | 96* | 27* | 4%
CC(Sc1nnnn1C)C(=O)Nc1ccccc1 (configuration not stated) | 0% | 5% | 0% | 41 | -1 | -5%
Cn1c(NN)nc2c1c(=O)n(Cc1ccccc1)c(=O)n2C | -1% | -25% | -21% | -9 | -2 | 0%
COc1ccccc1C(=O)NCc1ccc(-c2nc3ccccc3s2)cc1 | 7% | -10% | 1% | 58* | 41* | -24%
CC(C)(C)CC(=O)Nc1nnc(-c2cccs2)s1 | 1% | -1% | 3% | 67* | 43* | -5%
Cc1cc(/C=C2/C(=N)N3C(=NC2=O)SN=C3S(C)(=O)=O)c(C)n1-c1ccc(F)cc1 | 13% | -10% | -2%[11.5 µM] | 36 | 17 | 12%
CC(C)c1ccc(CC(=O)N2CCC2(C)C(=O)NS(=O)(=O)c2cccc(C#N)c2)cc1 (configuration not stated) | . | -9% | . | . | . | 9%[18.4 µM]
Cc1noc(C)c1S(=O)(=O)N1CCCN(C(=O)/C=C/c2ccccc2F)CC1 | . | 0% | . | . | . | 2%
Cc1ccc2nc(-c3cc(N)cc(N)c3)oc2c1 | -13% | -1% | ? | 36 | 17* | -7%
Cc1ccc(C(C)C)c(OCc2ccc(C(=O)N/N=C/c3cccc(O)c3O)cc2)c1 | ? | -4% | 3% | + | 29* | ?
Cc1ccc(CNS(=O)(=O)c2ccc(-n3cnnn3)c(C)c2)cc1 | 9% | 0% | 1% | 19 | -10 | 0%
CCc1nc2ccc(C(=O)NCc3ccc(OC)cc3)cn2c1N(CC)CCOC | . | 7% | . | . | . | 0%[18.4 µM]
Cc1ccc(-c2nnc(Nc3ccccc3)o2)cc1 | 0% | -14% | 14µM* | 42 | 24* | ?
COc1ccc(CCC(=O)N2CCN(C3CCCCC3)CC2)cc1 | 3% | 0% | -13% | -6 | 6 | -5%
Cc1ccnc(NC(=O)c2ccc(Br)s2)c1 | 7% | 0% | ? | 90* | 70* | ?
O=C(CSc1nc2ccccc2s1)c1cc2ccccc2o1 | 2% | -5% | 9% | 45 | 24* | -10%
CCOc1ccccc1-c1ccc(C(=O)O)o1 | 26%[136 µM] | . | . | i | -3 | .
C=CCn1c(O)c(C(C)=NCCN2CCCCC2)c(=O)[nH]c1=O | -3% | 0% | 10% | -16 | -3 | 13%
CC1Cc2ccccc2N1C(=O)CSc1ccccc1 (configuration not stated) | 0% | 2% | 0% | 98 | 51* | -20%
CCCCCCCCNS(=O)(=O)CCNC1CC1 | . | -4% | . | . | . | -21%
O=C(CCNc1ccc(F)cc1)c1cc2ccccc2o1 | -1% | 0% | -2% | 10 | 2 | ?
O=C(NCc1ccccc1)c1cc(-c2cccs2)on1 | 1% | 5% | 7% | 77* | 43* | -3%
O=C(O)CC1(CC(=O)NCc2cc(F)cc3c2OCOC3)CCCCC1 | 1% | -2% | 0% | 15 | 0 | -12%
